In all, about 2,300 compounds went through this assay and about 1,000 (43%) were called active. The rule behind the calls is not given here. So high a share suggests a set chosen from earlier hits. This is one part of the list. Entries with a potency or affinity are not part of this list.
Assay: modified counter assay using GFP fluorescence, PhoP regulon inhibitor project, dose response (AID 1985)
Conditions: S. Typhi, 4 h; series mostly up to 150 µM

Structure (SMILES) | outcome
O=C(OCc1nc2ccccc2s1)c1ccco1 | inactive
O=C(O)CC/C(=C\c1ccccc1[N+](=O)[O-])c1nc2ccccc2s1 | inactive
O=C1CCCC(=O)N1c1ccc(N2CCOCC2)c([N+](=O)[O-])c1 | inactive
CCn1cc(C(=O)NCCc2ccccc2)c(=O)c2cc(F)c(N3CCN(C)CC3)cc21 | inactive
CN(C)CCN1C(=O)C(O)=C(C(=O)c2cc3ccccc3o2)C1c1ccccn1 (stereo not given) | inactive
O=C(Cn1nc(Cc2ccncc2)c2ccccc2c1=O)Nc1cccnc1Cl | inactive
COc1ccc(N(CCCN2C(=O)c3cccc4cccc(c34)C2=O)C(=O)c2cccnc2)cc1 | inactive
O=C(c1ccco1)N1CCCN(Cc2nc(-c3ccc4c(c3)OCO4)no2)CC1 | inactive
O=C(NCc1ccc2c(c1)OCO2)c1ccc2c(c1)C(=O)N(Cc1cccnc1)C2=O | inactive
C1CCC(n2nnnc2CN2CCN(C3CCCC3)CC2)CC1 | inactive
CCN(CC)CCOC(=O)c1ccc(N/C=C(/C#N)c2nc(-c3ccc(OC)c(OC)c3)cs2)cc1 | inactive
Cc1ccc(-n2ncc3c(=O)[nH]cnc32)c(C)c1 | inactive
N/C(=N\OC(=O)N1CCOCC1)c1ccccc1 | inactive
O=C(Nc1cccc(OCC(=O)N2CCOCC2)c1)c1cccc([N+](=O)[O-])c1 | inactive
O=C1c2ccccc2C(=O)C1(CO)c1ccc(OC(F)F)cc1 | inactive
Cc1nnc(SCC(=O)Nc2cc(S(=O)(=O)N3CCCC3)ccc2Cl)s1 | inactive
COc1ccc(C)cc1S(=O)(=O)N1CCCC(C(=O)NCC2CCCO2)C1 (stereo not given) | inactive
COC(=O)C1=C(C(=O)OC)SC(=C2C(=S)C(C)(C)N(C(=O)C3CC3)c3ccccc32)S1 | inactive
O=C(NCC1CC1)Nc1cccs1 | inactive
CC(C)(C)NC(=O)NC(=O)COC(=O)CCC1CCCC1 | inactive
Cc1c(C(=O)O)oc2c3c(ccc12)OCCO3 | inactive
c1ccc(CNc2nc(N3CCN(Cc4ccccc4)CC3)nc3ccccc23)cc1 | inactive

Structure (SMILES) | outcome
CC(Nc1nc(N2CCCCC2)nc2ccccc12)c1ccccc1 (stereo not given) | inactive
COc1ccc(C(CC(=O)O)NC(=O)C2CCCCC2)cc1 (stereo not given) | inactive
COc1ccc(N2CCN(C(CNC(=O)c3ccc4c(c3)OCO4)c3ccco3)CC2)cc1 (stereo not given) | inactive
CCCOc1ccc(-c2cn3ccccc3n2)cc1 | inactive
COC(=O)c1ccc(NC(=O)c2ccccc2N(C)S(=O)(=O)c2ccccc2)cc1 | inactive
Cc1cccc(N2CCN(C(=O)CCN3C(=S)NC(C)(C)CC3C)CC2)c1C (stereo not given) | inactive
CC(C)OCCCn1c(=S)[nH]c2cc3c(cc2c1=O)OCO3 | inactive
O=C(NCc1ccccn1)c1nc(Cn2ccc([N+](=O)[O-])n2)no1 | inactive
CC(C)c1ccc(N(C(=O)C(F)(F)F)C(C(=O)NC2CCCCC2)c2ccncc2)cc1 (stereo not given) | inactive
O=C(CN1CCCC1)Nc1ccc(-c2nc3cc(NC(=O)CN4CCCC4)ccc3o2)cc1 | inactive
CC(=O)c1c(N2CCN(c3cccc(Cl)c3)CC2)nc(=S)n(-c2ccccc2)c1C | inactive
COc1cccc(NC(=O)CSc2nncn2-c2ccccn2)c1 | inactive
COc1ccc(Nc2nc(-c3ccccc3)nc3ccccc23)cc1S(=O)(=O)N1CCOCC1 | inactive
COc1ccc(OC)c(CCNC(=O)CS(=O)(=O)Cc2nc(-c3ccccc3C)oc2C)c1 | inactive
COC(=O)c1ccc(Cn2c(O)c(N=NC(N)=S)c3ccccc32)o1 | inactive
c1ccc(CSc2ccc(-c3cccs3)nn2)nc1 | inactive
CCc1nnc(NC(=O)c2ccc(S(C)(=O)=O)cc2)s1 | inactive
Cc1ccc2[nH]cc(CCNC(=O)c3cccnc3)c2c1 | inactive
COc1ccc(-c2csc(N)n2)cc1F | inactive
CC(C)(C)n1nc2c(c1NC(=O)c1cccs1)CS(=O)C2 (stereo not given) | inactive
Nc1nc(SCC(=O)N2CCCC2)[nH]c(=O)c1NC(=O)c1cccs1 | inactive
Cc1ccc(NC(=O)OCc2cccs2)cc1 | inactive

Structure (SMILES) | outcome
Cc1cc(C)cc(NC(=O)CSc2nnc(CNC(=O)c3cccs3)o2)c1 | inactive
O=C(Nc1ccc(Cc2ccncc2)cc1)c1cccs1 | inactive
CCc1ccc2c(c1)CCCN2C(=O)c1ccccc1C(=O)O | inactive
CC1Cc2ccccc2N1S(=O)(=O)c1cccc(C(=O)N2CC(=O)Nc3ccccc32)c1 (stereo not given) | inactive
Cc1noc(C)c1CCC(=O)N1CCCC(CCC(=O)NCc2ccc(F)c(F)c2)C1 (stereo not given) | inactive
COc1ccc(NS(=O)(=O)c2cc(NC(=O)c3ccc(C)s3)ccc2N2CCOCC2)cc1 | inactive
CCCC(=O)c1c(NC)cc(C)oc1=O | inactive
CCOC(=O)C1=C(O)c2ccccc2C(=O)/C1=C\c1ccc(C)cc1 | inactive
CCOc1cc(C2NC(=O)N(C)C(C)=C2[N+](=O)[O-])ccc1OC(C)=O (stereo not given) | inactive
CCNc1nc(N)nc(Oc2ccc(OCCOc3ccc(Cl)cc3Cl)nn2)n1 | inactive
CCc1nc(N)nc(N)c1-c1ccc(Cl)cc1 | inactive
NCCCCCc1nnc(SCc2ccc(Cl)cc2Cl)o1 | inactive
COc1ccc(C2C(C#N)=C(N)Oc3n[nH]c(C)c32)cc1CSc1ccccn1 (stereo not given) | inactive
COc1ccc(CCNC2CCCCC2)cc1 | inactive
COc1ccc(OCC(=O)Nc2ccc3c(c2)nc(CCN2CCC(C)CC2)n3C)cc1 | inactive
CCOC(=O)c1cccc(NC(=O)C2CCC(CNc3c(N4CCOCC4)c(=O)c3=O)CC2)c1 (stereo not given) | inactive
Cc1ccc(-c2c(C)n([O-])c3c([n+]2=O)CCCC3)o1 | inactive
O=C(CSc1ccc(Cl)cc1)c1ccco1 | inactive
O=C(CCNC(=O)c1ccco1)Nc1cccc(Br)c1 | inactive
Cc1cc(Cl)ccc1OCCCC(=O)N1CCCc2ccccc21 | inactive
CSc1ccc2c(c1)N(CCC1CCCCN1C)c1ccccc1S2 (stereo not given) | inactive
OCCN1CCN(CCCN2c3ccccc3Sc3ccc(C(F)(F)F)cc32)CC1 | inactive

Structure (SMILES) | outcome
c1ccc2c(c1)OC(CCCN1CCCCC1)c1ccccc1S2 (stereo not given) | inactive
c1ccc(-c2nc(NC3CC3)nc(-n3ccnc3)n2)cc1 | inactive
COc1ccc(C2C(C(=O)NCc3cccnc3)c3ccccc3C(=O)N2C)cc1OC (stereo not given) | inactive
c1ccc2cc3c(NCCN4CCOCC4)ccnc3cc2c1 | inactive
N#Cc1nc(Cc2ccccc2)oc1NCCN1CCOCC1 | inactive
COC(=O)c1ccc(CSc2nc3ccccc3c(=O)n2-c2ccc(OC)c(OC)c2)o1 | inactive
Cc1c(/C=N/NC(=O)c2ccc3c(c2)OCO3)cnn1C | inactive
COc1ccc(C(=O)O/N=C2\C(=O)N(C)c3ccccc32)cc1 | inactive
O=C(Nc1ccc(N2CCOCC2)cc1)C1CCN(S(=O)(=O)c2ccccc2F)CC1 | inactive
CCc1cccc2c(C=C(C#N)C#N)cn(CC(=O)N3CCCCCC3)c12 | inactive
CCOC(=O)c1ccc(S(=O)(=O)N2CCN(CCC#N)CC2)cc1 | inactive
CC(=O)NCc1ccc(C(=O)CCl)cc1 | inactive
CN(C)[C@@H]1C(=O)C(C(N)=O)=C(O)[C@@]2(O)C(=O)C3=C(O)c4c(O)cccc4[C@@](C)(O)C3[C@H](O)C12 (stereo not given in full) | inactive
O=C1c2c(O)ccc(O)c2C(=O)c2c(NCCNCCO)ccc(NCCNCCO)c21 | inactive
C[C@@H](NC(=O)/C(C#N)=C/c1ccc(O)c(O)c1)c1ccccc1 | inactive
Cc1nc2cc(C(=O)N3CCC4(CC3)OCCO4)ccc2n1-c1cccc(F)c1 | inactive
COC(=O)C1=C(C)N(CC2CC2)C(=O)N[C@H]1c1ccc(Br)cc1 | inactive
COC(=O)C1=C(C)N(Cc2ccco2)C(=O)N[C@H]1c1ccc(Br)cc1 | inactive
COc1ccc(CC(=O)N(Cc2cc3cc(OC)ccc3[nH]c2=O)C(C)C)cc1 | inactive
COc1ccc2c(C(=O)CN(C)C3CCCCC3)c[nH]c2c1 | inactive
COC(=O)NNS(=O)(=O)c1ccc(C)cc1 | inactive
N#CCC(=O)N/N=C/c1ccccc1Cl | inactive

Structure (SMILES) | outcome
Cc1cc([N+](=O)[O-])nn1CC(=O)Nc1cccc2nonc12 | inactive
Cc1[nH]nc2c1C1(CCC3(CC1)OCCO3)C(C#N)=C(N)O2 | inactive
NC(=O)COc1c(-c2ccco2)oc2ccccc2c1=O | inactive
O=C(NNC(=O)c1cccs1)c1ccc2ccccc2c1 | inactive
COC(=O)c1ccc(NC(=S)NNC(=O)c2ccccc2)cc1 | inactive
COc1ccc(-c2nc3ccc(C(=O)NCC(OC)OC)cc3nc2-c2ccc(OC)cc2)cc1 | inactive
COc1ccc(-c2noc(CCC(=O)Nc3cccc(C)c3)n2)cc1 | inactive
CCOC(=O)c1cccc(NC(=O)c2cccs2)c1 | inactive
CCCOc1ccc(C2C(C(=O)c3ccc(C)o3)=C(O)C(=O)N2CCCn2ccnc2)cc1 (stereo not given) | inactive
Clc1ccc(-c2cc(C3CCNCC3)[nH]n2)c(Cl)c1 | inactive
C=CCn1c(C)c(C(C)=O)c(SC)nc1=S | inactive
COc1ccc(CNC(=O)C(c2cccs2)N(C(=O)c2csnn2)C2CC2)cc1 (stereo not given) | inactive
COCCN1C(=O)C(=O)/C(=C(/O)c2cccc(OC)c2)C1c1ccncc1 (stereo not given) | inactive
CCC1(CC)C(=O)NC(=O)NC1=Nc1cccc(OC)c1 | inactive
CCC(=O)c1ccc(OCC(O)CNCCc2ccc(Cl)cc2)cc1 (stereo not given) | inactive
Cn1c(=O)cc(SCC(=O)N2CCN(C3CCCCC3)CC2)c2ccccc21 | inactive
Cn1c(C(O)c2ccccc2F)nc(Cl)c1Cl (stereo not given) | inactive
CSc1ccccc1NC(=O)CN1CCCCC1C (stereo not given) | inactive
CNS(=O)(=O)c1cccc(C(=O)OCc2cc(=O)oc3c(C)c(O)ccc23)c1 | inactive
O=C(N/N=C/c1ccc(F)c(F)c1)c1cc2c(s1)-c1ccccc1CC2 | inactive
CC(C)(C)Nc1nc(-c2ccccn2)nc2ccccc12 | inactive
CC(C)(C)NC(=O)/C=C/c1ccc(C(F)(F)F)cc1 | inactive

Reference: PubChem BioAssay AID1985 (Southern Research Specialized Biocontainment Screening …, 2009)
